High-throughput results as filed in PubChem BioAssay.
Only some compounds are listed: those with a hit (about 4.6% of all), similar ones and a draw of the others.
ssDAF12 agonist – activators of S. stercoralis DAF-12 nuclear receptor; HEK293 ssDAF-12/GRIP1 lit1-tk-luc reporter, luminescence; % of 3 µM dafachronic acid response; activation, % at 6.8 µM; 1% of 370,000 active;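 active means activation above the mean over all tested compounds plus 3 SD, cut at about 0.9% in these data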;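 further: 0% = DMSO-only wells and 100% = 3 µM delta7-dafachronic acid wells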
DAX1 inh-1 – NR0B1 (DAX1) inhibition; P51843; HEK293 Gal4-DAX1 luciferase reporter, luminescence; inhibition, % at 6.75 µM; 0.99% of 340,000 active;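 active means inhibition above the mean over all tested compounds plus 3 SD, cut at about 4.2% in these data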;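 further: 0% = DAX1-transfected cells with DMSO and 100% = empty-vector control cells with DMSO; inhibition shows as a rise in luminescence from relieved DAX1 repression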
DAX1 inh-2 – DAX1 (NR0B1) inhibition, primary screen; HEK293T StAR-luciferase reporter, SF-1/DAX-1 repression relief; inhibition, % at 6.8 µM; 1.1% of 370,000 active;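 active means inhibition above the mean over all tested compounds plus 3 SD, cut at about 3.6% in these data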;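 further: 0% = DAX-1 cells with DMSO and 100% = cells lacking DAX-1 with DMSO; higher inhibition means more luminescence from relief of DAX-1 repression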
Wee1 stabilizer – human Wee1 degradation inhibition, primary screen; HeLa Luc-Wee1K328M stability, luciferase luminescence; 100% = proteasome inhibitor MG132 effect; reporter increase, % at 5 µM; 1.2% of 220,000 active; AID 1321;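 active means activation above the mean of all tested compounds plus 3 SD, set per screening run, cut at about 8.8% in these data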;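 further: cells exposed to compound for 20 h before luminescence read; 0% = DMSO alone and 100% = MG132 at 30 µM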
Target sequence (P30291 whole entry K328M): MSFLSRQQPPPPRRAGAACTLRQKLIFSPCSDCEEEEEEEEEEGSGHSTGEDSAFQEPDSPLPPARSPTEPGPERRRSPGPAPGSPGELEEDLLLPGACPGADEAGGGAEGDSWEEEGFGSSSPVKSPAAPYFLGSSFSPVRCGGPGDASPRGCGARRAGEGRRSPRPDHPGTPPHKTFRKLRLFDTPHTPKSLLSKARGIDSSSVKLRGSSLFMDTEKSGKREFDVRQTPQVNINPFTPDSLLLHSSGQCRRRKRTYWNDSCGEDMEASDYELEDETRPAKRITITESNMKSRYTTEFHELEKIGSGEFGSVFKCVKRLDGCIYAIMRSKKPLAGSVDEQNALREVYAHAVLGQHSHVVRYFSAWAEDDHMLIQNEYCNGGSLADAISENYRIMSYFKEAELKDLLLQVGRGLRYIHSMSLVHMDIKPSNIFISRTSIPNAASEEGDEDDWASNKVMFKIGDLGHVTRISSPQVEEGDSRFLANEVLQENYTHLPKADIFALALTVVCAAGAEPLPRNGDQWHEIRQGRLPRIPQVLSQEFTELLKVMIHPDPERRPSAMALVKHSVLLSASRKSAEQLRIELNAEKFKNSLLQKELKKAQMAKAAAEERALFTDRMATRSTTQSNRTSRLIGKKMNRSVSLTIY
hcDAF-12 act – activators of H. contortus DAF-12 nuclear receptor | activation, % at 6.8 µM | HEK293 hcDAF-12 lit1-tk-luc reporter, luminescence; 0% DMSO, 100% Δ7-dafachronic acid | 1.4% of 370,000 active;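 active means activation above the mean of all tested compounds plus 3 SD, cut at about 5.5% in these data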;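 further: 100% = response to 3 µM Δ7-dafachronic acid high control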
hgDAF-12 ag – activates the H. glycines DAF-12 receptor ligand-binding domain | activation, % at 6.8 µM | 1.8% of 370,000 active | AID 687014 | HEK293 GAL4-hgDAF12 UAS-luciferase reporter, agonist luminescence; normalized to butyrate control;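 active means activation above a cutoff set at the mean of all screened compounds plus 3 SD, cut at about 10% in these data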;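 further: 0% = DMSO wells and 100% = sodium butyrate wells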
Active calls of the source: *; x = no result shown.

SMILES	ssDAF12 agonist	DAX1 inh-1	DAX1 inh-2	Wee1 stabilizer	hcDAF-12 act	hgDAF-12 ag
Cn1c(=O)c2cc(NC(=O)NCCc3cccs3)ccc2n1Cc1ccccc1	-2	x	-1	x	0	-1
CCCCn1c(SCC(=O)Nc2cccc(C)n2)nnc1-c1ccco1	0	0	-1	9.1*	0	-2
CC1(C(=O)NS(=O)(=O)c2cccc(C#N)c2)CCN1C(=O)Cc1cc(F)ccc1F (centres undefined)	-1	x	2	x	0	-2
CN=c1scc(C)n1/N=C/c1ccc(O)cc1	0	3	3	-1	1	2
C=CCN(CC#Cc1cccnc1)Cc1ccc(OC)cc1OC	-1	x	-1	x	-3	-3
CS(=O)(=O)c1ccc(Cl)c(NC(=O)Cc2ccccc2F)c1	-1	-1	0	-1	0	-2
CC(=O)c1cc(-c2ccc3c(c2)OCO3)c(=O)n2c1CCC2	0	x	1	x	2	4
CC1=C(C(=O)N(C(C)C)C(C)C)CC(CC(=O)NCCN2CCOCC2)C(=O)N1CCC1=CCCCC1 (centres undefined)	-1	x	1	x	0	3
O=C(NCCS(=O)(=O)N1CCN(c2ccccc2F)CC1)c1cccs1	-1	-1	0	x	0	-1
O=C(O)c1ccc(/C=C/c2nc3ccccc3c(=O)[nH]2)cc1	-1	2	0	x	0	0
Cc1ccc2nc3n(c(=O)c2c1)-c1ccc(Cl)cc1C(=O)NC3Cc1ccccc1 (centres undefined)	-1	x	-1	x	2	0
COc1cc2cc(Oc3ccc4ccc(=O)oc4c3)c(=O)oc2cc1OC(C)=O	-2	9.8*	1	-1	-3	-2
COc1ccc2nc(NC(=S)NC(=O)c3ccco3)sc2c1	0	1	1	-1	3	11*
Cc1ccccc1NS(=O)(=O)c1nnc(NC(=O)c2ccccc2C)s1	0	2	1	x	6.2*	0
Oc1ccc(-c2nc3ccccn3c2NCc2ccco2)cc1	0	4.3*	0	0	0	6
Cc1ccc(NC(=O)C(C)OC(=O)Cc2c[nH]c3ccccc23)cc1 (centres undefined)	0	-1	-1	x	2	4
Cc1nnc2n(CCc3ccccc3)c(=O)c3c4c(sc3n12)CCCC4	x	x	x	9.3*	x	x
COCCCN(C(=S)Nc1ccc(OC)cc1)C(C)c1ccncc1 (centres undefined)	-1	0	0	2	-2	0
O=[N+]([O-])c1ccc2nc(-c3ccncc3)[nH]c2c1	-1	3	0	6	2	4
COC(=O)[C@]12C[C@H](CC(=O)NCc3cccc(C(F)(F)F)c3)C(=O)N(Cc3ccc(Cl)cc3Cl)C1=C[C@H](C1CCCC1)O[C@@H]2C	-1	x	-2	x	-2	1
CCNC(=O)C1CCCN(C(=O)c2ccc(C(=O)OC)cc2)CC1 (centres undefined)	-1	x	1	x	2	-3
O=C(Nc1ccc(N2CCCC2)c(Cl)c1)c1ccccc1[N+](=O)[O-]	-1	0	0	2	1	2
Cc1ccc(/C=N/N2CCN(c3ccccn3)CC2)o1	0	4.7*	1	5	-1	3
CC(=O)Nc1cc(-c2ccccc2)cn2c(-c3ccc(F)c(Cl)c3)cnc12	-1	x	0	x	0	-1
O=C(Cc1ccc(Cl)cc1)Nc1ccc(SC(F)F)cc1	0	1	1	2	1	11*
SMILES	ssDAF12 agonist	DAX1 inh-1	DAX1 inh-2	Wee1 stabilizer	hcDAF-12 act	hgDAF-12 ag
Cc1ccc(S(=O)(=O)NN=C(c2ccccc2)c2cccs2)cc1	-1	1	-1	x	-1	-4
CCOC(=O)c1ccc2c(c1)nc(SC/C(O)=C(\C#N)c1nc3ccccc3[nH]1)n2CC	1.6*	1	0	-4	5	3
C(=N\N1CCN(c2ccccn2)CC1)/c1ccccn1	1.1*	2	2	1	3	6
O=C(O)c1ccccc1C(=O)OC1CCCC2CCCC21 (centres undefined)	-1	1	-1	x	0	0
COc1ccccc1C(=O)Nc1ccccc1SC(=O)c1ccccc1OC	0	4.3*	0	x	4	-2
Cc1ccc(F)c(S(=O)(=O)NC(=O)C2(C)CCN2C(=O)CC2CCCCC2)c1 (centres undefined)	0	x	-1	x	0	3
CCC[C@H]1[C@@H](OC(=O)NCc2ccccc2Cl)CC[C@@]23CCCN2C(=O)CCC[C@@H]13	-3	x	x	x	-4	-1
Cc1ccc(OCC(=O)N/N=C/c2cccnc2)cc1	0	0	1	x	2	-1
COc1ccc(Nc2nc(-c3ccc(OC)cc3)cs2)cc1	-1	2	1	2	1	12*
CC(C)(C)C(=O)NCCN1C(=O)S/C(=C\c2ccc([N+](=O)[O-])cc2)C1=O	-1	-1	-1	1	-2	12*
COc1ccc(/C=C2\SC(=S)N(CCCC(=O)Nc3ccc(O)cc3)C2=O)cc1	-3	-2	0	-1	-5	-8
COc1ccccc1C(=O)COC(=O)CSC(C)C(=O)Nc1cc(C)on1 (centres undefined)	-1	-1	-1	x	0	1
N#C/C(=N\Nc1ccccc1)C(=N)N1CCCCC1	1	2	3	3	3	12*
Cn1cc(C=O)c2ccccc21	1.3*	-1	0	-4	2	1
Cc1ccc(OCC(=O)O/N=C(\N)c2cccc([N+](=O)[O-])c2)cc1C	0	2	0	2	6.0*	3
COc1ccccc1-c1cccc([C@@H]2C[C@H]3[C@H](CON3C)CN2C)c1	0	0	3.8*	x	-1	-2
Brc1ccc(-c2nc3ccc(Br)cn3c2Cc2ccccc2)cc1	-1	x	-3	x	0	12*
Cn1cncc1C(=O)c1ccccc1	1.1*	2	-1	-1	2	0
O=C(CSC1CC(=O)N(c2ccc(C(=O)O)cc2)C1=O)Nc1ccc(Cl)cc1 (centres undefined)	-1	6.5*	0	8	-2	-5
CCC(=O)c1ccc(OC(=O)c2cnccn2)cc1	-1	5.0*	0	-2	1	4
Cc1cccc(-c2nnc(NC(=O)c3cccs3)s2)c1	-1	4.3*	0	2	-1	-1
Cc1ccc(S(=O)(=O)Nc2nc(C)cc(NCCN)n2)cc1	-1	4.7*	0	-1	-1	3
Cc1ccc(C(=O)Nc2nnc(COCCO)s2)cc1	1.0*	x	2	x	6.0*	10
